In all, about 9,900 sequences were measured (“r (bound/input frequency ratio)”: median about 0.7, highest 2% from about 6.5 on). Shown is part of a subset that was picked to be rich in the highest values.

The record followed here is publication PMC12864922, “TDP-43 directly inhibits mRNA accumulation in neurites through modulation of mRNA stability”.

B1: ENSMUSG00000028439.214|Fam219a|183:189;217:221 (ssRNA)
RNA: GGGAGUUCUACAGUCCGACGAUCGCUUCGAUAUCCGCAUGCUAUCUGGAACCUGGGUUCUGGUCCCAGCCUCGGCAUUCUCCCUGAGCUCCUAAGCAAUUCCCAGGCUUCUCUAGGGCUUCAGUUCUCACAACUGGAAAAUAAAGAGUAGCUGACAUCACCGACAGAGUCUUUUCAUACCAGAAGGAAUUUCUUCACAGGAGUUUCUGCAAAAGACUAUGACAUCACACACACUGUGGUCUCACGAGGUACCUGGAGGUCAUACUGCACGGACAUGGGAAGUACGUGAAGAUUUAUUUCGGGACUCUUGCGGUCGCACUAGUGUGGAAUUCUCGGGUGUCAAGG
B2: ENSMUSG00000004113.200|Cacna1b|94:98 (ssRNA)
RNA: GGGAGUUCUACAGUCCGACGAUCGCUUCGAUAUCCGCAUGCUACCUGAUCUCUGGCUCUGAGCAUCGUGGAUGAGGUACGGCCUCAGGAAGCAUCGGGUGGAUUGGGUGGGAGCUGCUCAGAGCAGCACGGGGGCUACACACUUAGGGACAUUGACAGUGUCCAUCAGCAUGUCAGAGAAGCAGCUGUAGUGCCCGUGUUUCUCCCUGAGUCAUGGGUUCUGAAGAAGCCAGAGCGGCACAAUGCGUGCUUGCAUGAGGCACUUUCAGCCUUUUUAAAUCUGACUCUCAGGGAUGGGAUGCCUCUCUUGCGGUCGCACUAGUGUGGAAUUCUCGGGUGUCAAGG
B3: ENSMUSG00000090935.682|Synj2bp (ssRNA)
RNA: GGGAGUUCUACAGUCCGACGAUCGCUUCGAUAUCCGCAUGCUAACUGUCAGGAGCUCUCUCUCUCUGCUUAGAAUCAUCCAGACAGCGGGCUGGUCAGCCCACAUUAAAUAAGAACAUGUGGGACUAGAAUUCAGUCAACAAUGACAUGUUUCAUCAGGUGGUUAAAAUGUACAGAUUCUGUUGGAAAUGUUCCAUGGUAUUUCAAUAGCCAGAAUGAAGAACUGGGCUAAGUCCAGAGCUCUGCUCUCUGAGCAUCUGCCCCAGAUACAGAGGCAGAGUAUGAAGUGGAACAUUGUUUUAUUCUCUUGCGGUCGCACUAGUGUGGAAUUCUCGGGUGUCAAGG
B4: ENSMUSG00000029028.246|Lrrc47|180:184 (ssRNA)
RNA: GGGAGUUCUACAGUCCGACGAUCGCUUCGAUAUCCGCAUGCUAUCCUCGUGGCAGACCCUGGACAACGCUGGUAGCUGUUCUCCAUGAGACACGGCUGCUCACAGGUCCCUUUGAGUGGCUGUGGCAAGUACUCACCUACUAAGUGUUUAGGGUGGAGCUAUCCUGUGCUCACCCUGUCUCCCCCCAGUUCCUGCUGUUCCCUCCAGCCCAGCCCAGCCCAGCACACAGAUUCAUUGAGAUUUUUGAAACUGUUUUUACAGAUUCAAGCAGAACGCCUCUUUGUUCUAAUAAAAACCCUUGGUCUCUUGCGGUCGCACUAGUGUGGAAUUCUCGGGUGUCAAGG
B5: ENSMUSG00000061578.401|Ksr2 (ssRNA)
RNA: GGGAGUUCUACAGUCCGACGAUCGCUUCGAUAUCCGCAUGCUAUUAAUGUACAGACAUCUGGAUCAAGGGAUUAAAAAAAAAAGAAUCAGUCUCUUCCCGGAGGAAGCAUCCGGGGGAAAUGUAUUCCUUCGCCCUGCAAGGAGCCAAUGGGAAGAGAGGGGACCAUAUAGUUAGAGACAUUCCCUACCCCCCGACCACUGACCCGUCCAGACCCUCGCUUCUUACAAUGCCUCUUCUUCUGCCAGACCAGCCACCUGCCCCACUAACACCAAAUGGCUUCUGUCCCUGCUUCACGUUGCAAACUCUUGCGGUCGCACUAGUGUGGAAUUCUCGGGUGUCAAGG
B6: ENSMUSG00000061578.1371|Ksr2 (ssRNA)
RNA: GGGAGUUCUACAGUCCGACGAUCGCUUCGAUAUCCGCAUGCUACUUACAUCUCUGACCCAGUGAUCUUUCUAGGGGUCUGUCACAUGUCCCAACAGGUGGACAGCUCUCCAAGUCACCAACCUGAGGAAAAUAUCCCUCCUUGUAAAAAGGCUUUCUCUUUGUAAAUGAUUCUGUUGCCUUUUUCUAAACACAAAGUAUAUAUACCUAUAAAUGCUAUAUAUAUUAUAUAUGUGUAUAUACAUAAAGACUACUUCUUGUACAGCCCUCCACGGACCUCAGGCCCACUGUUUUCUCCAUGUCUGCUCUUGCGGUCGCACUAGUGUGGAAUUCUCGGGUGUCAAGG
B7: ENSMUSG00000022095.129|Fam160b2|254:258 (ssRNA)
RNA: GGGAGUUCUACAGUCCGACGAUCGCUUCGAUAUCCGCAUGCUACAGCUGGUUCCUCUCUGGCGCCUUCUGAACCCGUCUCAGCAAGUCCGAAACACCUGGGCAGAGAGGUCAUUGACCAGGGAUGGGGGCCCUUGCCCUCUGAAUCCUGCCCAGUGCCCAGGGGUCCAGGUGGAAUGUGGUCCUGGGGACUAUAGGAACUCAAGGUACAGAUGGGACAGGGCACCCCAACUCCAAACCCCAGAAGCCUAGUGAGGCUAGGCCGAGACACAAGCAGAUAGCUCUGGCAUUGUUCUUCCAUACUCCUCUUGCGGUCGCACUAGUGUGGAAUUCUCGGGUGUCAAGG
B8: ENSMUSG00000042529.446|Kcnj12 (ssRNA)
RNA: GGGAGUUCUACAGUCCGACGAUCGCUUCGAUAUCCGCAUGCUAAGCCCAUCUGGUGCUGUGCACCUGGUCCUUGUCCAGCCGAGGGCCUGGGGGCAGAAGAACACACCAUAGGGAGGCCCUUGUAUGGGUGUCUGCCCUAUGUGAGGUCAUAGAAUGUUAAAUCUAUUUUAAACGGUGAAACUGGAGAAUUUUCAUGUUAUUUUCAAUAAUAGUGGUAUCUAAAGAUGUAGGCAACAAGACUAGACCACAUUAAAUGCAUUUUGAUCUCUUUGAAUGCUACUGUGUUGAGAUGUGCGUCUCACCUCUUGCGGUCGCACUAGUGUGGAAUUCUCGGGUGUCAAGG
B9: ENSMUSG00000022095.98|Fam160b2|79:83 (ssRNA)
RNA: GGGAGUUCUACAGUCCGACGAUCGCUUCGAUAUCCGCAUGCUAGGGGAAGCCCCCUCUUCCUGCUCUACCCUCCUGGAGGCUGUUGCAAAAUUCCCAACUGCCUCCUGGCAGAGGCCCAAACAUACCUCUGCGCCCAGGCGGGGGCAGCUGCUAACAAGAGCCCUGGCGCAGCUGCAGCCAGGGCAGGCGAGAGCCUUGGAGCUGGGUGCCAGGCUCCAGCUCCAGCUCCAGCUGGUUCCUCUCUGGCGCCUUCUGAACCCGUCUCAGCAAGUCCGAAACACCUGGGCAGAGAGGUCAUUGACCUCUUGCGGUCGCACUAGUGUGGAAUUCUCGGGUGUCAAGG

TDP-43, sequence (Q13148 whole entry): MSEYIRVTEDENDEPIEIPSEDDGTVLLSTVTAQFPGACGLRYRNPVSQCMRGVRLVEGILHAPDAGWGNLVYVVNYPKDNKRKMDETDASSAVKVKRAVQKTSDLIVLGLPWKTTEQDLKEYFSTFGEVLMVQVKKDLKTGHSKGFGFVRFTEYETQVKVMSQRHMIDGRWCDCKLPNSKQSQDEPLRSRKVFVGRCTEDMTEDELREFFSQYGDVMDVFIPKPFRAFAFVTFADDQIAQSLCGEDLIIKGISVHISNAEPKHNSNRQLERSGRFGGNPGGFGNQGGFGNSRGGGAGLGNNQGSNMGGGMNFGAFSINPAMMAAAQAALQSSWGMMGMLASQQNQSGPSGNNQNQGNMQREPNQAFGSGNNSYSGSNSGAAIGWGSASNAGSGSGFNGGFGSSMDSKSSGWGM

This experiment has as its target TDP-43 (Homo sapiens, UniProt Q13148 1-414). Briefly: RNA Bind-n-Seq with designed 260-mer pool; 25 mM Tris-HCl, 150 mM KCl, 3 mM MgCl2, BSA (printed 500 mg/mL), 20 units/mL SUPERase IN; pH not stated; 500 nM RNA pool, 1 h, 4 C; TDP-43 5, 50, 500 nM; high values mean tight binding. As to conditions: protein: recombinant; tags: SBP (GST cleaved off with PreScission; pGEX-GST-SBP). In a few lines: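 In 25 mM Tris-HCl, 150 mM KCl, 3 mM MgCl2, BSA and SUPERase IN, 500 nM of an in vitro-transcribed 260-nt 3′ UTR oligo pool was incubated for 1 h at 4 °C with SBP-tagged TDP-43 (5, 50 or 500 nM) captured on streptavidin beads. RNA remaining after washes was biotin-eluted, reverse transcribed, PCR-amplified and sequenced. Binding, R, is the bound-sample abundance of each oligo, normalized to mapped reads, divided by its abundance in input. Each duplicate used a separate, independent protein batch.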
With B1, the binding signal is 0.393 R (bound/input frequency ratio).
For the molecule B2, the binding signal was 0.929 R (bound/input frequency ratio).
Consider B3, for which the binding signal is 0.473 R (bound/input frequency ratio).
For the molecule B4, the binding signal was 0.573 R (bound/input frequency ratio).
Take B5: the binding signal was 0.446 R (bound/input frequency ratio).
To B6 belongs 0.0492 R (bound/input frequency ratio); to B7, 0.357 R (bound/input frequency ratio); to B8, 1.1 R (bound/input frequency ratio).
To B9 belongs 0.706 R (bound/input frequency ratio).
